The values that follow come from PubChem BioAssay (Tox21).

A short description of test [1]: qHTS assay to identify small molecule agonists of the RXR signaling pathway - cell viability counter screen (AID 1159529). Further: nearly all actives have a fitted effect of over 50% in size. Further: potency means the concentration at half of the fitted maximal effect. The essentials:
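Same-well viability check after the LiveBLAzer FRET read: CellTiter-Glo added, luminescence measured after 30 min at room temperature. Reporter HEK 293T cells had been treated with compounds for 16 hr following a 5 hr preincubation.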

Test [2] is described as follows: qHTS assay to identify small molecule antagonists of the retinoid acid receptor (RAR) signaling pathway - cell viability counter screen (AID 1159551). Further: nearly all actives have a fitted effect of over 35% in size. The essentials: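 Luminescent ATP quantitation (CellTiter-Glo) gave cell viability in C3RL4 cells exposed to test chemicals for 6 h at 37 C alongside 1 uM final retinol.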
Test [3] is described as follows: qHTS assay to identify small molecule antagonists of the retinoic acid receptor (RAR) signaling pathway (AID 1159552; further: nearly all actives have a fitted effect of over 50% in size; further: potency means the concentration at half of the fitted maximal effect). The gist of the method:
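Readout: luciferase luminescence, 30 min post-reagent at RT. Setup: C3RL4 RARE reporter cells, compounds plus retinol 1 uM final, 6 hr incubation at 37 C and 5% CO2.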

Test [4] can be described thus: qHTS assay to identify small molecule agonists of the retinoic acid receptor (RAR) signaling pathway (AID 1159553). The essentials: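 Luminescence from a RARE-driven luciferase reporter in C3RL4 cells served as the read-out, measured after 30 min with detection reagent at room temperature. Compounds in DMSO were applied for 6 hr at 37 C following overnight seeding.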

Test [5] is described as follows: qHTS assay to identify small molecule antagonists of the estrogen related receptor (ERR) signaling pathway - cell viability counter screen (AID 1224818).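 Further: series mostly up to about 46 µM; viability measured after 17.5 h of compound exposure.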 The essentials: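 Multiplexed counter screen to separate cytotoxic compounds from true ERR modulators. ERR cells received DMSO-dissolved compounds after a 6 h pre-incubation, were exposed 17.5 h at 37 C, then assayed with CellTiter-Fluor fluorescence.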

Test [6] in a line: qHTS assay to identify small molecule antagonists of the estrogen related receptor signaling pathway with the pleiotropic PPARgamma coactivator (PGC) cell viability counter screen (AID 1224822;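 further: series mostly up to about 46 µM; viability read after 17.5 h compound exposure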). The essentials:
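Cells: PGC/ERR, 2,000/well, 1536-well format. Pre-incubation 6 h, 37 C/5% CO2. Compound exposure 17.5 h, 37 C. Detection: CellTiter-Fluor, 30 min, fluorescence.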

Results filed as inconclusive are left out. Activity calls are given as the source filed them. The call rests on the fitted dose curve; in most records, active means well fitted curve in the direction sought with a large enough effect in the repeat runs; inconclusive means weak or mixed curves; inactive means no such curve, though single readings can be large; an effect the other way counts as inactive or inconclusive.

As to `CSSC`, the Potency result in test [1], in test [2], in test [3] and in test [4] was “inactive” in each case.

As for `CNC(=O)CSP(=O)(OC)OC`, the Potency entry in test [1], in test [2], in test [3] and in test [4] was “inactive” in each case.

Consider `CN`, for which the Potency entry in test [1], in test [2], in test [3] and in test [4] was “inactive” in each case.

`C#CCO`: the Potency entry in test [1], in test [2], in test [3] and in test [4] was “inactive” throughout.

For the compound `Brc1cccc(-c2ccccc2)c1`, the Potency result in test [1], in test [2], in test [3] and in test [4] was “inactive” throughout.

`CC(C)[C@@H](Nc1ccc(C(F)(F)F)cc1Cl)C(=O)OC(C#N)c1cccc(Oc2ccccc2)c1` (stereo partly drawn): the Potency result in test [1], in test [2], in test [3] and in test [4] was “inactive” in each case.

Regarding `CC(C)NCC(O)c1ccccc1Cl` (stereo not drawn), the Potency entry in test [1], in test [2], in test [3] and in test [4] was “inactive” throughout.

With `Cc1ccn2nc(S(=O)(=O)Nc3c(F)cccc3F)nc2n1`, the Potency result in test [1], in test [2], in test [3] and in test [4] was “inactive” in each case.

For `Oc1cc(Cl)cc(Cl)c1`, the Potency entry in test [1], in test [2], in test [3] and in test [4] was “inactive” throughout.

In the case of `O=C(NC(=O)c1ccccc1Cl)Nc1ccc(OC(F)(F)F)cc1`, the Potency result in test [1], in test [2], in test [3] and in test [4] was “inactive” each time.

Take `Cc1cccc(Cc2cnc[nH]2)c1C`: the Potency result in test [1], in test [2], in test [3] and in test [4] was “inactive” in each case.

For the compound `Oc1ccc2[nH]cc(CCCCN3CC=C(c4ccccc4)CC3)c2c1`, the Potency entry in test [1], in test [2], in test [3] and in test [4] was “inactive” in each case.

Take `CCC1(CC)C(=O)N=C(O)NC1=O`: the Potency result in test [1], in test [2], in test [3] and in test [4] was “inactive” each time.

With `O=NN(CCO)CCO`, the Potency entry in test [1], in test [2], in test [3] and in test [4] was “inactive” throughout.

On to `O=C(O)CCCCCCNC1c2ccccc2CCc2ccccc21`, for which the Potency entry in test [1], in test [2], in test [3] and in test [4] was “inactive” throughout.

`CCNc1nc(NC(C)C(C)C)nc(SC)n1` (stereo not drawn): the Potency entry in test [1], in test [2], in test [3] and in test [4] was “inactive” each time.

On to `CC#C[C@]1(O)CC[C@H]2[C@@H]3C[C@H](C)C4=CC(=O)CC[C@]4(C)[C@H]3CC[C@@]21C`, for which the Potency result in test [1], in test [2] and in test [4] was “inactive” in each case. For the same compound, in test [3], the Potency is 13.3 µM (active).

Consider `CC1(C)C(C=C(Cl)Cl)C1C(=O)OC(C#N)c1ccc(F)c(Oc2ccccc2)c1` (stereo not drawn), for which the Potency entry in test [1], in test [2], in test [3] and in test [4] was “inactive” in each case.

For `O=Cc1ccccc1`, the Potency entry in test [1], in test [2], in test [3] and in test [4] was “inactive” throughout.

Take `CCOP(=O)(Sc1ccccc1)Sc1ccccc1`: the Potency result in test [1], in test [2] and in test [4] was “inactive” in each case. Further, the Potency in test [3] is 48.6 µM (active).

As to `CCN(CC)C(=O)N[C@@H]1C=C2c3cccc4[nH]cc(c34)C[C@@H]2N(C)C1`, the Potency entry in test [1], in test [2], in test [3] and in test [4] was “inactive” in each case.

For the compound `CCCN`, the Potency entry in test [1], in test [2], in test [3] and in test [4] was “inactive” in each case.

In the case of `C=CC(=C)C`, the Potency result in test [1], in test [2], in test [3] and in test [4] was “inactive” each time.

Regarding `CCCCN(CCCC)C(=S)S`, the Potency result in test [1], in test [2], in test [3] and in test [4] was “inactive” each time.

Consider `Nc1ccccc1-c1ccccc1`, for which the Potency in test [1] was 21.7 µM (active). Moreover, the Potency entry in test [2], in test [3] and in test [4] was “inactive” in each case.

Turning to `BrCCCBr`, the Potency entry in test [1], in test [2], in test [3] and in test [4] was “inactive” in each case.

Turning to `CC1CN1` (stereo not drawn), the Potency result in test [1], in test [2], in test [3] and in test [4] was “inactive” each time.

Turning to `N#Cc1ccc(N(CC(N)=O)CC(F)(F)F)cc1C(F)(F)F`, the Potency entry in test [1], in test [2], in test [3] and in test [4] was “inactive” throughout.

For the compound `COC(=O)c1cc(Oc2ccc(Cl)cc2Cl)ccc1[N+](=O)[O-]`, the Potency entry in test [1], in test [2], in test [3] and in test [4] was “inactive” each time.

Consider `CC(C)c1c(CN(C)C(C)Cc2ccccc2)n(C)n(-c2ccccc2)c1=O` (stereo not drawn), for which the Potency entry in test [1], in test [2], in test [3] and in test [4] was “inactive” throughout.

For `CCCCC(CC)COC(=O)c1ccccc1C(=O)OCC(CC)CCCC` (stereo not drawn), the Potency entry in test [1], in test [2], in test [4], in test [5] and in test [6] was “inactive” each time.

As for `COP(=O)(OC)O/C(=C\Cl)c1cc(Cl)c(Cl)cc1Cl`, the Potency result in test [1], in test [2] and in test [4] was “inactive” each time.
